Experimental findings from the supplement of paper PMC3334620 are described below.

The full ranking holds about 33,000 sequences; the median of “E-score (-0.5 to 0.5)” is about -0.013, and the highest 2% start at about 0.3. Shown is part of a subset that was picked to be rich in the highest values.

The assay concerns the target T1, Msn1 (UniProt P22148).
T1 sequence: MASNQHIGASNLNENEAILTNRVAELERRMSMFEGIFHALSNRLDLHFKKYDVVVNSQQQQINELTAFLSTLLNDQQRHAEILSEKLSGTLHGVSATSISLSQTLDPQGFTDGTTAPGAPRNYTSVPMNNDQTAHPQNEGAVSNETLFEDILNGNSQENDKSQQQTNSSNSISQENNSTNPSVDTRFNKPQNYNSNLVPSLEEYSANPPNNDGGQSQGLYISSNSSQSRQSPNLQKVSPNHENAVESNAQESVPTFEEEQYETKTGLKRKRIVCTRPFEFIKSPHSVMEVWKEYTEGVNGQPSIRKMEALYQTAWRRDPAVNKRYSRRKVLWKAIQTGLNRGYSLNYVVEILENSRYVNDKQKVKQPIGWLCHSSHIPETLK
Description: PBM E-score (8-mer binding enrichment) (E-score (-0.5 to 0.5)); higher = stronger / more preferred TF binding. The settings on record: protein concentration: 200 nM; construct: GST-full length. In short, it runs like this: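 Yeast transcription factors, full-length or as DNA-binding domains, were expressed with a GST tag using PURExpress in vitro transcription/translation. At about 100-200 nM they were applied to universal all-10-mer Agilent arrays, double-stranded by primer extension on fresh or once-stripped slides. Fluorescent anti-GST detected bound protein, and masliner normalised the scans. E-scores for ungapped eight-base words, pooled with reverse complements, came from the Universal PBM Analysis Suite.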
Take CTGTCCGA: the “PBM E-score” value was 0.275.
As for GAAATGTA, the “PBM E-score” value was 0.245.
Next, CGGAGGAA: -0.131; TGTCTAAA: 0.38; GACTCCCC: -0.207.
Then CCATTGTC, with 0.311; and CAATGTCA, with 0.262; and ATTGAACA, with 0.124.
Next, ACCTGTCT: 0.0544; GACAAGAA: 0.374; ATTCGGAG: 0.0972.
GCATGTAA: the “PBM E-score” value worked out at -0.12.
Then CTCTTACC, with 0.0706; and AATAATAA, with 0.132.
Then CTTGTCAA, with 0.162.
Regarding CCGGACAA, the “PBM E-score” value was 0.452.
Take GCTCCCAC: the “PBM E-score” value was determined as -0.135.
Next, GAGTAATC: -0.128.
Take ATGTCCTC: the “PBM E-score” value worked out at 0.481.
With CCCATGTC, the “PBM E-score” value worked out at 0.316.
As to CACATTCA, the “PBM E-score” value is -0.0795.
On to ACTGCTGG, for which the “PBM E-score” value was -0.169.
ACATTTCG: the “PBM E-score” value is 0.241.
Then AATGACAG, with 0.151.
Consider CAGTACAA, for which the “PBM E-score” value turned out to be 0.262.
Then CTGAGACA, with 0.319; and ATGTCTTG, with 0.35; and ATTACAAT, with 0.155.
Regarding CAAAAGTC, the “PBM E-score” value is 0.282.
Next, GCGGTCAC: -0.172; CCGAGATC: 0.0634.
With AGAAAACA, the “PBM E-score” value was 0.108.
Then CATTTAAC, with 0.188.
Next, CGAGGGCG: -0.271.
As to AGCGGACT, the “PBM E-score” value was -0.229.
Then CAGCTAGC, with -0.19.
Then TATGGTGA, with -0.0581; and ACCCTTAT, with -0.0336; and ATGGACGC, with 0.122.
Turning to GATATGTA, the “PBM E-score” value was determined as 0.12.
Next, CAACAAAA: 0.0735; GAAACGAA: 0.115.
On to ATCCGAAA, for which the “PBM E-score” value is 0.057.
Consider AGTCCACG, for which the “PBM E-score” value was -0.059.
Turning to ACGTTGCC, the “PBM E-score” value is -0.241.
With GGAGCGAA, the “PBM E-score” value was 0.0407.
On to ACTGGTTC, for which the “PBM E-score” value is -0.0366.
Regarding CCATTGGC, the “PBM E-score” value was -0.0912.
Next, GTCCTAGA: 0.342; CCTTGTCA: 0.0263; GTGACAAC: 0.139.
Next, CCTGGACC: 0.0101; GATTGCTA: -0.0824; TTCCTAAA: 0.0739.
In the case of ACCTCAGG, the “PBM E-score” value was found to be -0.129.
Then CCAAGAAG, with -0.0807; and GCGGGATA, with 0.0848; and ACGCGCGC, with 0.196.
Regarding ATGGCTGA, the “PBM E-score” value was -0.133.
Next, CCAATAGC: -0.0522; CCAATTCC: 0.0443.
As for GTTGTTAA, the “PBM E-score” value was determined as 0.334.
Then GGTCCGAA, with 0.128; and ATTATAAT, with 0.307; and CCACATTA, with -0.107.
Then ATATATTC, with 0.163; and GTCGGAGA, with 0.0165.
CCGGACAC: the “PBM E-score” value worked out at 0.288.
Turning to CCCCAATA, the “PBM E-score” value was -0.122.
Then CATAGACA, with 0.35; and TCAGTACA, with 0.319; and CCGTTGTA, with 0.187.
Then ATGACATC, with 0.349.
Next, CATTGTCA: 0.158; ATCACAAT: -0.035; AGGGACGG: -0.35.
For the sequence TATTGTCA, the “PBM E-score” value was 0.282.
Next, AATTTTGT: 0.34; AGTTTGTG: -0.0605.
Next, ATGTCAAG: 0.217; GAGGACTA: 0.0516.
Then GGGGACCA, with -0.223; and CTCTATGC, with -0.0926.
As to CCAGCGCC, the “PBM E-score” value was -0.229.
Next, AATAGGAT: 0.157; AGACAAGA: 0.3.
